The record followed here is PubChem BioAssay (Tox21).

The nature of assay [1]: qHTS assay to identify small molecule antagonists of the thyroid receptor (TR) signaling pathway - cell viability counter screen (AID 743064). Also: nearly all actives have a fitted effect of over 50% in size. The method in brief: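 GH3.TRE-Luc rat pituitary cells carrying a TRE-luciferase reporter were treated with compound plus 1 nM T3 (final) for 23.5 h at 37 °C. Viability was then read in the same wells by CellTiter-Fluor fluorescence after a further 30 min.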

Assay [2] in a line: qHTS assay to identify small molecule antagonists of the thyroid receptor (TR) signaling pathway (AID 743065). Also: series mostly up to about 70 µM; nearly all actives have a fitted effect of over 55% in size. The method in brief:
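GH3.TRE-Luc rat pituitary cells (two TREs driving luciferase) were dosed with compound, then stimulated with 1 nM T3 (final) for 23.5 h at 37 C. ONE-Glo luminescence was the read-out, with CellTiter-Fluor fluorescence as the cytotoxicity counter-screen.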

Assay [3] deals with thyroid hormone receptor (rat, GH3 cells). Put plainly: qHTS assay to identify small molecule agonists of the thyroid receptor (TR) signaling pathway (AID 743066; calls by dose curve).
The target of assay [4] is Estrogen receptor (Homo sapiens) (UniProt P03372). Put plainly: qHTS assay to identify small molecule antagonists of the estrogen receptor alpha (ER-alpha) signaling pathway (AID 743069; active = well fitted curve in the direction sought with a large enough effect in the signal ratio in the repeat runs, not every such curve was filed as active; the % refers to the signal ratio). The method in brief:
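Reporter cells (ER-alpha-bla, HEK293 background) are conditioned overnight in stripped-serum medium (2% charcoal-stripped FBS). Compound and 17beta-estradiol exposure runs 18 hr at 37C, 5% CO2.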

A short description of assay [5]: qHTS assay to identify small molecule antagonists of the estrogen receptor alpha (ER-alpha) signaling pathway - cell viability counter screen (AID 743074; calls by dose curve;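 also: HEK293 cells carrying ER-alpha-UAS-bla reporter stimulated with 17beta-estradiol; nearly all actives have a fitted effect of over 45% in size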).
For assay [6], the target named is Estrogen receptor (Homo sapiens) (UniProt P03372). Put plainly: qHTS assay to identify small molecule agonists of the estrogen receptor alpha (ER-alpha) signaling pathway (AID 743075; calls by dose curve;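 also: HEK293 GripTite cells with ER-alpha and UAS-driven beta-lactamase reporter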).
Estrogen receptor (Homo sapiens), sequence (P03372 whole entry, looked up): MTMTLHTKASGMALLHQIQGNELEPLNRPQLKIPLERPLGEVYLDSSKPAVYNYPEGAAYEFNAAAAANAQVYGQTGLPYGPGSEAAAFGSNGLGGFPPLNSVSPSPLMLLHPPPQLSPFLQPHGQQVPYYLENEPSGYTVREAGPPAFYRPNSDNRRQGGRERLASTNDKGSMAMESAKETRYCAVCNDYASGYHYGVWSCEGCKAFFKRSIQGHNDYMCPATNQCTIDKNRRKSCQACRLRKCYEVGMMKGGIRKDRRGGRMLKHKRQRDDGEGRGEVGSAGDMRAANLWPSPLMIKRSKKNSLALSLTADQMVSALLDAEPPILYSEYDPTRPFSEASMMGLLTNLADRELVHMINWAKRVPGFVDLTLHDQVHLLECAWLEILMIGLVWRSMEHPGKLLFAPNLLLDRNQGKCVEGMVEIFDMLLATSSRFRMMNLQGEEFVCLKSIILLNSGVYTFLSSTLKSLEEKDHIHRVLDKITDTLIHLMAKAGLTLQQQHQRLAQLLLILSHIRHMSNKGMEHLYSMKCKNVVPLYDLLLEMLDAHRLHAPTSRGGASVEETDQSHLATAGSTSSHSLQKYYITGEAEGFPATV
For assay [7] the target is unchanged. Put plainly: qHTS assay to identify small molecule agonists of the estrogen receptor alpha (ER-alpha) signaling pathway using the BG1 cell line (AID 743079). Also: nearly all actives have a fitted effect of over 20% in size.
The nature of assay [8]: qHTS assay to identify small molecule antagonists of the estrogen receptor alpha (ER-alpha) signaling pathway using the BG1 cell line (AID 743080; calls by dose curve;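 also: BG1 cells stimulated with 17beta-estradiol alongside compound; nearly all actives have a fitted effect of over 25% in size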; also: potency is read from the fitted curve at half-maximal effect). The essentials:
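BG1Luc4E2, endogenous ER-alpha, 4xERE-luc; 5 d charcoal-stripped FBS, phenol red free; 24 h plating; cpd + 17beta-estradiol 21.5 h, 37 C/5% CO2; CellTiter-Fluor viability 30 min, then ONE-Glo luciferase 30 min RT.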

Assay [9] can be described thus: qHTS assay to identify small molecule antagonists of the estrogen receptor alpha (ER-alpha) signaling pathway using the BG1 cell line - cell viability counter screen (AID 743081).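 Also: compound given together with 17beta-estradiol as the ER stimulus; series mostly up to about 70 µM; nearly all actives have a fitted effect of over 45% in size.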
Another assay addresses Aromatase (Homo sapiens) (UniProt P11511). Put plainly: qHTS assay to identify aromatase inhibitors (AID 743083). Also: nearly all actives have a fitted effect of over 55% in size. Also: potency is read from the fitted curve at half-maximal effect.
Assay [10] in a line: qHTS assay to identify aromatase inhibitors - cell viability counter screen (AID 743084).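 Also: cells stimulated with testosterone during compound exposure; nearly all actives have a fitted effect of over 55% in size.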
Assay [11] has as its target Aryl hydrocarbon receptor (Homo sapiens) (UniProt P35869). Put plainly: qHTS assay to identify small molecule that activate the aryl hydrocarbon receptor (AhR) signaling pathway (AID 743085). Also: nearly all actives have a fitted effect of over 15% in size. Also: potency is read from the fitted curve at half-maximal effect.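 As to activation: HG2L7.5c1 human HepG2 liver cells with stably integrated DRE-driven firefly reporter; series mostly up to about 70 µM.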 The method in brief: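 HepG2 cells (HG2L7.5c1) stably carrying a firefly luciferase reporter driven by 20 dioxin responsive elements were exposed to compound for 24 h at 37C after a 5 h settling period; luminescence rise (ONE-Glo) indicated activation.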

Assay [12] is described as follows: qHTS assay to identify small molecule that activate the aryl hydrocarbon receptor (AhR) signaling pathway - cell viability counter screen (AID 743086).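 Also: HepG2 liver cells carrying the AhR DRE luciferase reporter; series mostly up to about 70 µM; nearly all actives have a fitted effect of over 45% in size.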 The method in brief: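 HepG2-AhR-luc (HG2L7.5c1) cells, 4000/well, treated 24 h at 37 C with compound; viability measured as CellTiter-Fluor fluorescence after 30 min in the same wells as the luciferase read.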

Assay [13] deals with Peroxisome proliferator-activated receptor gamma (Homo sapiens) (UniProt P37231). In words: qHTS assay to identify small molecule agonists of the peroxisome proliferator-activated receptor gamma (PPARg) signaling pathway (AID 743094; active = well fitted activation curve with a large enough effect in the signal ratio in the repeat runs, not every such curve was filed as active; the % refers to the signal ratio). The method in brief: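 GeneBLAzer PPARg UAS-bla HEK293H cells carrying a stably integrated beta-lactamase reporter were pre-incubated 5 h at 37C, then exposed to compounds in DMSO for 17 h at 37C; LiveBLAzer B/G FRET substrate was added for 1 h at room temperature and fluorescence read.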
Peroxisome proliferator-activated receptor gamma (Homo sapiens), sequence (P37231 whole entry, looked up): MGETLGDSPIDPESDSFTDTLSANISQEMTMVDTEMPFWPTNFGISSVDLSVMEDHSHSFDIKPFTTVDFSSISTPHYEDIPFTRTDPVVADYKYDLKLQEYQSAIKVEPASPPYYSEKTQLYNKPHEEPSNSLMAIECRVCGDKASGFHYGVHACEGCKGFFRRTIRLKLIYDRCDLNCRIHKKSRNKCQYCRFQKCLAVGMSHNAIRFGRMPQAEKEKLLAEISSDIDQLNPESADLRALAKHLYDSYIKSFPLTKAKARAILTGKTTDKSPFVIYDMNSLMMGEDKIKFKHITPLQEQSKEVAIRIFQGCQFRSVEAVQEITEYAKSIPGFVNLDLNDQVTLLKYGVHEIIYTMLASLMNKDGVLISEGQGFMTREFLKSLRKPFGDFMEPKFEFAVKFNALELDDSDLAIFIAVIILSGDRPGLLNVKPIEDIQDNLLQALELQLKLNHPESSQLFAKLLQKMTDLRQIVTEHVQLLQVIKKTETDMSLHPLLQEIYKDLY

Where “and” joins values, the source holds several entries; their conditions need not be identical. Identical values can stand only once. Records with an inconclusive call do not appear. The source holds several records for some structures; these can differ, active in one and inactive in another. Calls of active or inactive are those of the source. Unless noted, calls follow the shape of the dose curve; as a rule, active = well fitted curve in the direction sought with a large enough effect in the repeat runs; inconclusive = weak or mixed curves; inactive = no such curve, though single readings can be large; an effect the other way counts as inactive or inconclusive. Residues, ends and D or L forms follow the SMILES beside them.

Aryl hydrocarbon receptor (Homo sapiens), sequence (P35869 whole entry, looked up): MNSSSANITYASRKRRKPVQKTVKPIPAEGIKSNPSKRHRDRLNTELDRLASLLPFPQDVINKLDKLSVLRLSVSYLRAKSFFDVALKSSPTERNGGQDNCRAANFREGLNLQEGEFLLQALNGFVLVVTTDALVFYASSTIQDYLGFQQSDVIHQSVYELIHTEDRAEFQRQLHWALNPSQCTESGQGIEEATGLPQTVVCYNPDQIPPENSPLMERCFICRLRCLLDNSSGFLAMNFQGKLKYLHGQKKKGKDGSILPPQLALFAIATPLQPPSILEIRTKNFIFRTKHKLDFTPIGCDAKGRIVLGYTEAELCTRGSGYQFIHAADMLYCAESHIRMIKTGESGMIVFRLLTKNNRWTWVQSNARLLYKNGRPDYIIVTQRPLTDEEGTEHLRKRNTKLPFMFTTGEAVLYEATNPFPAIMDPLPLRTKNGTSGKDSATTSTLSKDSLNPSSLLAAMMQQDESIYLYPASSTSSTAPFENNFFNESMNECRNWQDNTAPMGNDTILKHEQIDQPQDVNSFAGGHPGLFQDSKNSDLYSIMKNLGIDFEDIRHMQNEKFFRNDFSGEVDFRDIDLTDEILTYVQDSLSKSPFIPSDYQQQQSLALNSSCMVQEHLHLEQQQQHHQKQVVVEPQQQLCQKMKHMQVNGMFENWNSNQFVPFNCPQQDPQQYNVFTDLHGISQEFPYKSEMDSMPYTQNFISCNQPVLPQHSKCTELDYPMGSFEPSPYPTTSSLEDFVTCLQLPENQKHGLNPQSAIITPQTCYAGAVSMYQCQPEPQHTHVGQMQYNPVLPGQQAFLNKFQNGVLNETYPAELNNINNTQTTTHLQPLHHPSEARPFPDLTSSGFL
Aromatase (Homo sapiens), sequence (P11511 whole entry, looked up): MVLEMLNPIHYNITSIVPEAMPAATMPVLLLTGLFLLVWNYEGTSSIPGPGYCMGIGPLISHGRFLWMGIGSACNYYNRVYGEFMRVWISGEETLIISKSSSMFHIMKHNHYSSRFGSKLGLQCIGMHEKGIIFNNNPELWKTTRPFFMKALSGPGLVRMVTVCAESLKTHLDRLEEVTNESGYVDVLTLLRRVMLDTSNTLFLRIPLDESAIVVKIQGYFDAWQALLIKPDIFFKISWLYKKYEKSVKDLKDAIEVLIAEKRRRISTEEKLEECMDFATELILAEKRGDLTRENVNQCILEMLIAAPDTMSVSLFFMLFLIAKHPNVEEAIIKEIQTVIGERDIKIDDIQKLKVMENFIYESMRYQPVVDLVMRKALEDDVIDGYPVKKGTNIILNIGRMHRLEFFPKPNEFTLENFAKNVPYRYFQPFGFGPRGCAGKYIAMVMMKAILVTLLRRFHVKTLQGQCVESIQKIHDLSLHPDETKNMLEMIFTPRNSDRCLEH

With `CO/N=C(\C(=O)N[C@@H]1C(=O)N2C(C(=O)O)=C(CSc3nc(C)c(CC(=O)O)s3)CS[C@H]12)c1csc(N)n1`, the Potency result in assay [1], in assay [2], in assay [3], in [4], in assay [5] and in assay [6] was “inactive” in each case. Moreover, the Potency entry (in assay [7]; in assay [8]; in [9]; with Aromatase (Homo sapiens); in [10]; in assay [11]) was “inactive” in each case. For the same molecule, the Potency entry in [12] and in [13] was “inactive” in each case.
For `Cc1cnc(C(=O)O)c[n+]1[O-]`, the Potency result in assay [1], in assay [2], in [3], in assay [4], in assay [5] and in assay [6] was “inactive” throughout. In addition, the Potency result (in assay [7]; in assay [8]; in [9]; with Aromatase (Homo sapiens); in [10]; in [12]) was “inactive” each time. Also, the Potency result in assay [13] was “inactive”.
As for `O=C(O)CCCC/C=C(\c1ccccc1)c1cccnc1`, the Potency result in [1], in assay [2], in assay [3], in assay [4], in [5] and in assay [6] was “inactive” each time. Further, the Potency result (in assay [7]; in [8]; in assay [9]; in the assay with Aromatase (Homo sapiens); in assay [10]; in assay [11]) was “inactive” in each case. The Potency entry in assay [13] is “inactive”.
Take `O=C[C@H](O)[C@@H](O)[C@@H](O)[C@H](O)CO`: the Potency entry in assay [1], in [2], in assay [3], in assay [4], in assay [5] and in assay [6] was “inactive” in each case. Moreover, the Potency result (in assay [7]; in assay [8]; in assay [9]; in the assay with Aromatase (Homo sapiens); in assay [10]; in assay [11]) was “inactive” each time. Also, the Potency entry in [12] and in [13] was “inactive” each time.
In the case of `CC(C)Cc1ccc([C@H](C)C(=O)O)cc1`, the Potency result in assay [1], in assay [2], in assay [3], in assay [4], in [5] and in assay [6] was “inactive” throughout. The Potency entry (in [7]; in assay [8]; in assay [9]; in the assay with Aromatase (Homo sapiens); in assay [10]; in [11]) was “inactive” each time. Further, the Potency entry in assay [13] is “inactive”.
With `O=P(O)(O)C(O)(Cn1ccnc1)P(=O)(O)O`, the Potency entry in [1], in assay [2], in assay [3], in [4], in assay [5] and in [6] was “inactive” in each case. For the same molecule, the Potency entry (in assay [7]; in assay [8]; in [9]; with Aromatase (Homo sapiens); in [10]; in [11]) was “inactive” in each case. The Potency entry in assay [13] is “inactive”.
Turning to `O=C(O)Cc1nn(Cc2ccc(Br)cc2F)c(=O)c2ccccc12`, the Potency result in [1], in assay [2], in assay [3], in [4], in assay [5] and in assay [6] was “inactive” throughout. In addition, the Potency entry (in [7]; in assay [8]; in assay [9]; with Aromatase (Homo sapiens); in assay [10]; in [11]) was “inactive” each time. Further, the Potency result in assay [13] was “inactive”.
Turning to `C/C(=C(/CCO)SSCC1CCCO1)N(C=O)Cc1cnc(C)nc1N` (configuration not stated), the Potency entry in assay [1], in [2], in assay [3], in assay [4], in assay [5] and in assay [6] was “inactive” in each case. Moreover, the Potency entry in [7], in assay [8], in [9], in assay [10], in assay [11] and in assay [12] was “inactive” in each case. Besides, in [13], the Potency entry was “inactive”. For the same molecule, the Potency entry with Aromatase (Homo sapiens) is “inactive and 29.8 µM (active)”.
Consider `CCC[C@@H]1C[C@@H](C(=O)N[C@@H]([C@H]2O[C@H](SC)[C@H](OP(=O)(O)O)[C@@H](O)[C@H]2O)[C@H](C)Cl)N(C)C1`, for which the Potency entry in [1], in [2], in [3], in assay [4], in assay [5] and in assay [6] was “inactive” each time. For the same molecule, the Potency entry (in assay [7]; in assay [8]; in assay [9]; with Aromatase (Homo sapiens); in [10]; in assay [11]) was “inactive” in each case. The Potency result in assay [12] and in assay [13] was “inactive” in each case.
As to `CN[C@H](CC(C)C)C(=O)N[C@H]1C(=O)N[C@@H](CC(N)=O)C(=O)N[C@H]2C(=O)N[C@H]3C(=O)N[C@H](C(=O)N[C@@H](C(=O)O)c4cc(O)cc(O)c4-c4cc3ccc4O)[C@H](O)c3ccc(c(Cl)c3)Oc3cc2cc(c3O[C@@H]2O[C@H](CO)[C@@H](O)[C@H](O)[C@H]2O[C@H]2C[C@](C)(N)C(O)[C@H](C)O2)Oc2ccc(cc2Cl)[C@H]1O` (some centres not stated), the Potency result in [1], in assay [2], in assay [3], in assay [4], in assay [5] and in [6] was “inactive” throughout. The Potency result (in assay [7]; in assay [8]; in assay [9]; with Aromatase (Homo sapiens); in [10]; in assay [12]) was “inactive” each time. Also, the Potency entry in [13] is “inactive”.
In the case of `NC(=O)C1c2ccccc2CCc2ccccc21`, the Potency entry in assay [1], in [2], in assay [3], in assay [4], in assay [5] and in assay [6] was “inactive” in each case. Further, the Potency entry (in assay [7]; in [8]; in assay [9]; with Aromatase (Homo sapiens); in assay [10]; in [11]) was “inactive” throughout. In addition, the Potency entry in assay [13] is “inactive”.
Turning to `CC(C)=CCC/C(C)=C/CC/C(C)=C/CC/C(C)=C/CC1=C(C)C(=O)c2ccccc2C1=O`, the Potency entry in assay [1], in assay [2], in [3], in [4], in assay [5] and in assay [6] was “inactive” each time. For the same molecule, the Potency entry (in assay [7]; in assay [9]; with Aromatase (Homo sapiens); in assay [10]; in [13]) was “inactive” in each case. For the same molecule, the Potency result is “inactive and 9.44 µM (active)” in assay [8]; 10.6 µM (active) in [11].
For `CC(C)=CCC/C(C)=C/CC/C(C)=C/CC/C=C(\C)CC/C=C(\C)CCC=C(C)C`, the Potency result in assay [1], in [2], in [3], in [4], in assay [5] and in assay [6] was “inactive” in each case. Besides, the Potency result (in assay [7]; in assay [8]; in [9]; with Aromatase (Homo sapiens); in [10]; in assay [12]) was “inactive” each time. The Potency result in assay [13] is “inactive”.
Turning to `Cc1c(O)c(=O)ccn1C`, the Potency entry in assay [1], in [2], in assay [3], in [4], in assay [5] and in [6] was “inactive” throughout. Besides, the Potency entry (in assay [7]; in [8]; in assay [9]; with Aromatase (Homo sapiens); in assay [10]; in [12]) was “inactive” throughout. The Potency entry in assay [13] was “inactive”.
As for `CC(C)[C@H](NC(=O)[C@H](CC(=O)O)NC(=O)[C@H](CCCCN)NC(=O)[C@@H](N)CCCN=C(N)N)C(=O)N[C@@H](Cc1ccc(O)cc1)C(=O)O` (H-RKDVY-OH), the Potency entry in [1], in assay [2], in assay [3], in assay [4], in assay [5] and in assay [6] was “inactive” throughout. Further, the Potency entry (in assay [7]; in [8]; in assay [9]; in the assay with Aromatase (Homo sapiens); in [10]; in [11]) was “inactive” throughout. In addition, in assay [13], the Potency result is “inactive”.
Regarding `C[N+](C)(C)CCOP(=O)(O)OP(=O)([O-])OC[C@H]1O[C@@H](n2ccc(N)nc2=O)[C@H](O)[C@@H]1O`, the Potency result in assay [1], in assay [2], in assay [3], in assay [4], in assay [5] and in [6] was “inactive” in each case. Besides, the Potency entry (in [7]; in assay [8]; in [9]; with Aromatase (Homo sapiens); in [10]; in assay [11]) was “inactive” each time. Further, in assay [13], the Potency entry is “inactive”.
